Compounds with a hit are over-represented: about 3% of the library has one in this group of screens.
aSyn UTR inh = 5' untranslated region of α-synuclein, MLPCN primary screen; 300,000 tested, 0.82% active; inhibition, % (tested at 7.5 µM); alpha-synuclein 5'UTR reporter, inhibitor activity; AID 1813; in the data active means inhibition above about 60%; inconclusive means no clear call, values can overlap the other calls;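 further: H4 neuroglioblastoma cells stably carrying SNCA 5'UTR luciferase fusion; 0% = DMSO wells and 100% = positive control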
IEC-6 cytotox = counter-screen for KLF5 inhibitors: cytotoxicity in IEC-6 cells. inhibition, % at 5 µM. 290,000 tested, 0.78% active. IEC-6 cytotoxicity, luminescence viability; in the data active means inhibition above about 22%;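 further: 0% = plate median of test compound wells and 100% = cytotoxic reference compound wells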
SKKanGAS inh = blocks kanamycin growth of S. pyogenes SKKanGAS strain. BacTiter-Glo, 6 h. inhibition, % at 7.5 µM. 300,000 tested, 1.3% active. AID 1662;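 active means mean replicate score, as percent of positive control median, at least 50; inconclusive means mean below 50 but one replicate at or above 50; inactive means mean and every replicate below 50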;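 further: strain carries kanamycin resistance gene driven by streptokinase promoter and grows in 40 µg/ml kanamycin; loss of luminescence reflects streptokinase promoter inhibition or plain growth inhibition; 0% = median of DMSO wells and 100% = positive control at its reference dose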
CSC inhib = blocks cancer stem cells; AID 2717; cancer stem cell-like cells viability, luminescence; 300,000 tested, 1.1% active; inhibition, % at 7.5 µM; in the data active means inhibition above about 75%; inconclusive means no clear call, values can overlap the other calls; tested in HMLE shEcad cells
KLF5 inhibitor = suppresses KLF5 promoter-driven expression; AID 1700; DLD-1 KLF5 promoter-luciferase reporter, luminescence; inhibition, % at 5 µM; 290,000 tested, 0.23% active;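 active means inhibition above a per-plate limit of that plate's mean compound inhibition plus 3 SD, cut at about 60% in these data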;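 further: 0% = DMSO wells and 100% = LY294002 at 200 µM; higher means less KLF5 promoter-driven luciferase light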
Numbers without * were called inactive; ? = inconclusive; . = no result given.

SMILES | aSyn UTR inh | IEC-6 cytotox | SKKanGAS inh | CSC inhib | KLF5 inhibitor
Cc1cccc(NS(=O)(=O)c2ccc3oc(=O)ccc3c2)c1C | 5 | 2 | 2 | -12 | -10
CCN(CC)S(=O)(=O)c1ccc(C(=O)Nc2cccc(C)c2)cc1 | -25 | 4 | 15 | -7 | -43
O=[N+]([O-])c1cc(Cl)cc(/C=N/Nc2nc3ccccc3s2)c1O | -78 | -7 | 82* | 47 | -16
CCOC(=O)C1(C)C=C(Nc2ccc(NC(C)=O)cc2)C(=O)N1c1ccc(NC(C)=O)cc1 (centres undefined) | -3 | -1 | 1 | -7 | -14
CC1(C)c2[nH]c3ccccc3c2C[C@@H]2C(=O)N(Cc3ccccc3)C(=O)N21 | 6 | . | -2 | -9 | .
C=CCSc1nc2sc3c(c2c(=O)n1CC=C)CCc1ccccc1-3 | -19 | -6 | 39 | 5 | 2
Nc1nc(CN2CCN(Cc3ccccc3)CC2)nc(N2CCCc3ccccc32)n1 | 13 | -6 | 6 | -9 | -2
CC(=O)O[C@H]1C[C@@]2(C)[C@@H](C[C@@H](O)[C@H]3[C@@]4(C)CC[C@@H](O)[C@@H](C)[C@@H]4CC[C@@]32C)/C1=C(\CCC=C(C)C)C(=O)O | -3 | . | 109* | 5 | .
C=CCn1c(Sc2ncc([N+](=O)[O-])s2)n[nH]c1=O | -11 | 11 | 16 | 106* | -4
COc1ccc(/C=C2/C(=O)OCc3cc(OC)c(OC)cc32)cc1 | -31 | 26* | -5 | 68 | 30
Cc1cc(=O)oc2c1ccc1oc(/C(=N/O)c3ccccc3)c(C)c12 | 24 | 2 | 30 | 42 | -9
Cn1nc(-c2ccccc2)c(CSc2ccccc2Cl)c1Cl | 9 | 12 | 75* | 8 | -33
CC(C)c1ccc(-n2cccc2/C=C2/C(=N)N3C=CSC3=NC2=O)cc1 | -11 | -3 | 94* | 27 | -7
CCc1ccc2oc(C(=O)NCC(c3ccc(OC)cc3)N3CCCCC3)c(C)c2c1 (centres undefined) | 4 | 2 | -5 | 85* | -12
CC(C)(C)NC(=O)[C@@H]1CN(Cc2cccnc2)CCN1C[C@@H](O)C[C@@H](Cc1ccccc1)C(=O)N[C@H]1c2ccccc2C[C@H]1O | -10 | . | 1 | 3 | .
CCCCn1c(-c2ccco2)nc2oc3ccccc3c(=O)c2c1=O | -21 | -1 | 50* | -12 | -25
O=C(c1cc(-c2ccc(O)cc2)on1)N1CCN(c2ccc(F)cc2)CC1 | 3 | 3 | -2 | 111* | -11
O=C(NNC1=Nc2ccccc2SC1)c1ccc(F)cc1 | 43 | 10 | 69* | . | -1
O=C1C=C(Nc2ccccc2O)c2ccccc2C1=O | 55 | -4 | 52* | 99* | -15
CN1CCN(Cc2nc3ccccc3c(=O)n2Cc2nc(-c3ccc4ccccc4c3)cs2)CC1 | 23 | 20 | 12 | 99* | -19
O=C(Nc1ccc(NC(=S)NC(=O)c2ccco2)cc1)c1ccccc1 | -21 | 2 | 8 | -7 | -14
Cc1ccc(Cl)cc1NC(=O)COC(=O)CSc1ccccc1 | . | . | . | -6 | .
O=C(COc1ccccc1)Nc1cccc(-c2nc3cc4ccccc4cc3[nH]2)c1 | -140 | 15 | 67* | 88* | -139
COC(=O)C1C(=O)c2c([nH]c(C(=O)OC3CCCC3)c2C)CC1C (centres undefined) | -131 | 3 | -5 | 1 | -120
CCCc1ccc(-c2cc(C(=O)NN3CCOCC3)c3ccccc3n2)cc1 | -93 | 8 | 4 | -21 | -60
SMILES | aSyn UTR inh | IEC-6 cytotox | SKKanGAS inh | CSC inhib | KLF5 inhibitor
O=c1cc(C(Cl)(Cl)Cl)oc2c1ccc1ccccc12 | -14 | 3 | 9 | 116* | -23
Cc1cc(-c2ccccc2)nc(N/N=C/c2ccccc2)n1 | -110 | 3 | -4 | 16 | -47
CC1CCCC(NCC(O)COC(c2ccc(F)cc2)c2ccc(F)cc2)C1C (centres undefined) | 33 | 5 | 1 | 80* | -14
O=C1/C(=C\c2cc([N+](=O)[O-])ccc2O)SC(=S)N1Cc1ccc(Cl)cc1 | 6 | -5 | 96* | 104* | 3
CCOC(=O)N1CCN(c2ccc(C(=O)c3cccc(F)c3)cc2)CC1 | 7 | 0 | -17 | 76* | -4
Cc1ccc(/C=N/Nc2ccc(C(=O)O)cc2)o1 | -70 | -1 | 7 | 2 | -54
O=C(Nc1cccc(F)c1)c1c(O)c2ccccc2[nH]c1=O | -140 | 0 | 2 | 8 | -106
O=C(N/N=C/c1cccnc1)c1cc(-c2ccccc2)nc2ccccc12 | -19 | 5 | 6 | -6 | -22
COc1ccc(NC(=O)c2ccccn2)cc1 | 75* | 3 | 8 | 18 | 4
NC1=NC[C@@H](CC2CCCCC2)N1CCc1cc(C(F)(F)F)cc(C(F)(F)F)c1 | . | . | . | 139* | .
C/C=C\C(=O)Nc1cccc(C2=NOC3(C2)C[C@@H](C(N)=O)N(C(=O)c2ccc(OC)cc2)C3)c1 (some centres undefined) | 15 | . | -6 | -10 | .
O=C(NCc1cccnc1)c1ccc(COc2ccccc2Br)cc1 | -26 | 4 | -16 | 29 | -6
CC(C)(C)c1cc(-c2nc(N)nc(N)n2)c(O)c(C(C)(C)C)c1 | . | . | . | 126* | .
Cc1ccc(F)c(NC(=O)/C(C#N)=C(\O)c2ccc(C(C)(C)C)cc2)c1 | -9 | 0 | 59* | 79* | -47
COc1ccc(C(=O)CSc2nc(-c3ccccn3)nc(C)c2Cl)cc1 | -40 | -11 | 88* | -10 | -5
COc1ccc(OCCCC(=O)Nc2cccc(SC)c2)cc1 | 15 | 8 | -7 | 1 | 6
COc1ccc(-c2cc(=O)n(-c3nc4ccccc4[nH]3)[nH]2)cc1 | -68 | -1 | 1 | 104* | -53
CCOC(=O)/C(=N/Nc1ccc(OC)cc1)N1CCCc2ccccc21 | 17 | 4 | -7 | 75* | 6
COc1cccc(CN2CCNC(=O)C2CC(=O)N(C)CCC2CCOCC2)c1OC (centres undefined) | 16 | 5 | -10 | 18 | 3
O=C(Nc1nccs1)C1CC(=O)N(CCc2ccc(F)cc2)C1 (centres undefined) | -4 | -3 | 6 | -3 | 7
COc1ccc(NC(=O)c2ccc(Cl)nc2)cc1S(=O)(=O)N1CCOCC1 | . | . | . | 8 | .
C/C(=N\NC(=O)c1cc(Br)ccc1O)c1ccccn1 | 49 | 3 | 97* | 96* | -65
Cc1ccc([N+](=O)[O-])cc1NC(=S)NCCc1ccccc1 | 2 | 2 | 2 | -8 | -14
Cc1ccc(C(=O)C2=C(O)C(=O)N(Cc3ccco3)C2c2cccc(Br)c2)o1 (centres undefined) | -5 | -6 | 52* | -1 | -31
O=C(COC(=O)c1cc(Cl)nc(Cl)c1)NCc1ccc2c(c1)OCO2 | . | . | . | 0 | .
COc1ccc(NC(=O)C2CCN(S(=O)(=O)c3cn(C)nc3C)CC2)cc1 | -2 | 5 | 0 | 2 | -33
O=C(Nc1cccc(Cl)c1N1CCCCC1)c1ccc2c(c1)OCCO2 | 23 | -1 | 62* | ? | -36
COc1ccc(-c2ccc(N(C)C)cc2)cc1[C@H]1[C@@H]2C=CCC[C@@]2(C)C(=O)N1Cc1ccccc1 | 36 | . | 26 | 49 | .

Source: PubChem BioAssay (several laboratories)
